Assay results from article PMC7826789 (International Journal of Molecular Sciences, 2021).

These molecules were tested on FLT1.

SMILES | Kinases covered
CCS(=O)(=O)c1ccc(OC)c(Nc2ncc(-c3cccc(F)c3)o2)c1 [GW621970X] | FLT1
CCn1cc(-c2ccnc3[nH]c(-c4cccc(CN(C)C)c4)cc23)c(-c2ccc(NC(=O)N(C)C)cc2)n1 [GSK1070916] | FLT1
CCS(=O)(=O)c1ccc(OC)c(Nc2ncc(-c3cccc(OC)c3)o2)c1 [GW580509X] | FLT1
O=C(Nc1ccccc1)Nc1cccc(Oc2ccc3nccn3n2)c1 [TPKI-39] | FLT1

The molecules below were run on GAK.

SMILES | Kinases covered
O=C(O)/C=C/C(=O)O.OCCCNc1nccc(-c2c(-c3ccc(F)cc3)nn3cc(C(F)(F)F)ccc23)n1 [GW569293E] | GAK
C#Cc1cccc(Nc2ncnc3cc(OC)c(OC4CCN(C)CC4)cc23)c1 [BI00007366] | GAK
COc1cc(Nc2ccnc3ccc(Br)cc23)cc(OC)c1OC [CA93.0] | GAK
COc1cc2ncnc(Nc3ccc(F)c(Cl)c3)c2cc1O[C@H]1CC[C@H](N)CC1 [BIBW3133BS] | GAK
CCCc1cc(N2CCCN(C)CC2)nc2sc3c(N)ncnc3c12 [BI00604564] | GAK

The molecules below were run on GSK3A.

SMILES | Kinases covered
COc1ccc(CSc2nnc(-c3ccc4ncsc4c3)o2)cc1C(F)(F)F [TPKI-91] | GSK3A
CCC(NN(C)C)=C1C(=O)Nc2ccc(C(C)=O)cc21 [BI00036838] | GSK3A
O=C(Nc1n[nH]c2nc(-c3nccs3)c(Br)cc12)C1CCCC1 [SB-742609] | GSK3A
COc1cccc(-n2ncc3c(N/N=C/c4ccncc4)ncnc32)c1 [GW784752X] | GSK3A
